Laboratory results reported in the supplement of paper PMC12669032.
Values without a mark were called inactive.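 How the source made its calls: active = AUC reduced over 20% with Padj below 0.05 in at least 2 of 3 replicates; inactive = otherwise.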

Experiments:
Test in all cases: growth AUC relative to DMSO control (median of replicates) (fraction); higher = more growth (less inhibition), active = hit call of the paper
Details in all cases: 20 µM; 24 h
Coprococcus comes = tested on: Coprococcus comes
How it was run: (§1)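 Area under the growth curve was normalised to the plate median of solvent-only wells, except on the industrial chemical plate, where row and column medians were used. Curves came from gut bacterial monocultures grown anaerobically at 37 °C in mGAM with 20 µM compound (1% DMSO), starting at OD600 0.05 and read at OD600 every hour for 24 h. The minimum OD of each curve was set to 0, and values are medians of three biological replicates grown on separate days.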

Escherichia coli ED1a = tested on: Escherichia coli ED1a
How it was run: as §1

Escherichia coli IAI1 = tested on: Escherichia coli IAI1
How it was run: as §1

Eubacterium rectale = tested on: Eubacterium rectale
How it was run: as §1

[1] = tested on: Fusobacterium nucleatum subsp. animalis
How it was run: as §1

Lactobacillus gasseri = tested on: Lactobacillus gasseri
How it was run: as §1

Lactobacillus paracasei = tested on: Lactobacillus paracasei
How it was run: as §1

Odoribacter splanchnicus = tested on: Odoribacter splanchnicus
How it was run: as §1

[2] = tested on: Parabacteroides distasonis
How it was run: as §1

Parabacteroides merdae = tested on: Parabacteroides merdae
How it was run: as §1

Roseburia intestinalis = tested on: Roseburia intestinalis
How it was run: as §1

Streptococcus salivarius = tested on: Streptococcus salivarius
How it was run: as §1

SMILES	growth AUC (Coprococcus comes)	growth AUC (Escherichia coli ED1a)	growth AUC (Escherichia coli IAI1)	growth AUC (Eubacterium rectale)	growth AUC [1]	growth AUC (Lactobacillus gasseri)	growth AUC (Lactobacillus paracasei)	growth AUC (Odoribacter splanchnicus)	growth AUC [2]	growth AUC (Parabacteroides merdae)	growth AUC (Roseburia intestinalis)	growth AUC (Streptococcus salivarius)
O=S(=O)(Oc1ccc(Cl)cc1Cl)c1ccccc1	1.03	0.98	0.986	1.02	0.938	1.03	1.14	1.09	0.972	1.02	0.974	1.03
CC(C)CNC(=O)N1CCNC1=O	1.01	1.02	1.02	1.02	1.07	1.05	1.04	1.06	0.956	1.01	1.1	0.995
CC(C)N(C(=O)CS(=O)CC(=O)O)c1ccc(F)cc1 (stereo not given)	0.957	1	0.941	0.829	0.969	1.01	0.97	1.06	1.08	0.977	1.03	0.948
c1ccc(Nc2ccccc2)cc1	0.97	0.986	1.01	0.9	0.988	1.1	0.878	1.03	1.02	0.983	1.01	1.02
CCC/C(=N\OCC)C1=C(O)CC(C2CCCSC2)CC1=O (stereo not given)	1.03	0.988	1.01	1.14	1.03	0.907	0.986	1.01	0.81	1.04	0.937	0.974
NC1=C(Cl)C(=O)c2ccccc2C1=O	1	0.896	0.804	1.19	1.25	0.863	0.995	0.876	0.528 (active)	0.88	0.963	1
CCC(C)Nc1nc(N)nc(Cl)n1 (stereo not given)	0.981	1	1.01	1.05	1.03	0.996	1.02	0.976	1.01	1.03	0.998	0.987
Cc1nn(C)c(OCC(=O)c2ccccc2)c1C(=O)c1ccc(Cl)cc1Cl	1.02	0.995	1	1.04	1.02	1.02	0.991	0.961	0.674 (active)	0.926	0.981	1.01
CCCCCCCC(=O)Oc1c(Br)cc(C#N)cc1Br	1.01	0.973	0.924	1.15	0.966	0.987	0.863	1.12	0.975	0.922	0.935	0.937
CCCCC(CC)COC(=O)COc1ccc(Cl)cc1C (stereo not given)	1.03	0.981	1.01	1.05	0.989	0.828	0.962	0.934	0.923	0.937	0.93	0.978
Oc1ccc2ccccc2c1N=Nc1ccccc1	0.858	1.01	1.01	0.983	1	0.973	0.733 (active)	1.04	0.905	1.05	1.13	0.914
Cc1cccc(C)c1N(CCSCC(O)C(=O)[O-])C(=O)CO.[Na+] (stereo not given)	1.04	0.977	0.97	1.07	0.984	0.849	0.95	1.01	0.927	0.99	1.02	0.97
CCOC(=O)C(C)Oc1ccc(Oc2cnc3cc(Cl)ccc3n2)cc1 (stereo not given)	1.01	0.997	1.04	1.09	1.03	1.04	0.95	1.02	0.971	0.956	1.02	1.05
C[S+](C)CCC(=O)O.[Cl-]	0.97	0.985	1.01	0.923	0.939	1.08	1.01	0.979	0.959	1.02	1.01	0.994
c1ccc2c(c1)Cc1ccccc1-2	1.01	1.03	1	1	1.03	1.05	1.05	1.05	0.962	1.02	1	0.985
COc1cc(OC)c(Cl)cc1N	1.03	1	1.01	1.03	1.14	0.969	1.04	1.04	1.02	1.04	1.06	1.06
COC(=O)c1ccc(I)cc1S(=O)(=O)[N-]C(=O)Nc1nc(C)nc(OC)n1.[Na+]	0.947	1.02	0.948	1.07	1.14	0.919	0.969	1.07	0.95	1.01	0.934	0.948
CC(C)C(O)(c1ccc(OC(F)(F)F)cc1)c1cncnc1 (stereo not given)	1.01	0.981	0.961	0.994	0.926	1.05	1.02	0.938	0.959	0.588 (active)	1.04	1.04
COC(=O)c1cccc(C)c1S(=O)(=O)NC(=O)Nc1nc(OCC(F)(F)F)nc(N(C)C)n1	0.967	0.992	0.997	0.963	0.956	1.05	0.936	0.997	1.02	0.99	0.984	0.984
CC(C)c1cc(Oc2ccccc2)cc(C(C)C)c1NC(=S)NC(C)(C)C	0.896	1.01	1.01	0.45 (active)	0.911	0.978	1.03	0.989	1.05	0.957	0.926	0.992
Br[C@@H]1CC[C@@H](Br)[C@@H](Br)CC[C@H](Br)[C@H](Br)CC[C@H]1Br	0.975	0.944	0.968	1.08	1.03	0.91	0.872	0.992	0.825	1	1.43	0.898
CN1CCC[C@H]1c1cccnc1	0.984	0.99	1.01	0.978	0.98	0.941	0.991	0.989	1.02	0.993	0.933	0.949
CCOc1ccc(C2(C(=O)OC(C#N)c3cccc(Oc4ccccc4)c3)CC2(Cl)Cl)cc1 (stereo not given)	1.03	1.01	0.981	1.06	1.07	0.848	1	1.03	0.93	0.943	0.951	0.891
COc1cc(OC)nc(NC(=O)NS(=O)(=O)c2c(Cl)nc3ccccn23)n1	0.981	1.01	1.01	1.01	1.13	1.06	1.11	0.984	1.02	1.04	1	1.05
O=C(O)C1(C(=O)Nc2ccc(Cl)cc2Cl)CC1	1.01	1.02	1.02	0.98	1.03	0.955	0.999	0.994	0.909	1.01	1.02	1.01
